# RORgamma inh = blocks mouse ROR gamma transcriptional activity; AID 2551; P51450; 310,000 tested, 5.4% active; Drosophila S2 Gal4-RORgamma UAS-luciferase reporter, 20 h; Potency, µM (titrated, usually from 53.6 µM), for inactives: at the highest dose activity change, negative = inhibition, hits mostly inhibitors; further: potency means the concentration at half of the fitted maximal effect; nearly all actives have a fitted effect of over 60% in size
# Target sequence (P51450 whole entry, looked up, the tested form may be a part): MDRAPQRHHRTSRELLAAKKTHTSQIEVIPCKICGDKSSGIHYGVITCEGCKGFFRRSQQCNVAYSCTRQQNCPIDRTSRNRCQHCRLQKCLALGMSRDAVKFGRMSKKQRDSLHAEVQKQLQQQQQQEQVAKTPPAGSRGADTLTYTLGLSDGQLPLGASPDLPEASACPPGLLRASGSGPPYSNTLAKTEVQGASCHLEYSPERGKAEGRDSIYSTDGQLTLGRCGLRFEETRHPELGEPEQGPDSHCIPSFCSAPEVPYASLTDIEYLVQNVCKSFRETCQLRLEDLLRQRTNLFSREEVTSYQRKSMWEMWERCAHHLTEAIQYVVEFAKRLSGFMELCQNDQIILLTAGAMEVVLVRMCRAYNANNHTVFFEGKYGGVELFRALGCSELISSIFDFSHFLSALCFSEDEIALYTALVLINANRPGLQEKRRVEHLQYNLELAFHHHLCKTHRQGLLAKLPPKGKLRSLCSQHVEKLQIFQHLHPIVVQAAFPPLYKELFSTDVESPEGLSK
#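 ROR gamma transcriptional activity was tracked as Gal4-UAS luciferase output in stably transfected Drosophila Schneider cells, with compound added 1 hr before 700 uM copper sulfate induction and a 20 hr ambient-temperature incubation.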
# DT40 TDP1 no CPT = qHTS for Inhibitors of human tyrosyl-DNA phosphodiesterase 1 (TDP1): qHTS in cells in absence of CPT; DT40 Tdp1-/- hTDP1 cells, no CPT, ATP luminescence, 48 h; Potency, µM (top dose mostly 46.2 µM), inactives show at the top dose activity change, negative = growth inhibition, actives largely listed as inhibitors; 420,000 tested, 15% active; AID 686978, 2013; further: potency means the concentration at half of the fitted maximal effect; nearly all actives have a fitted effect of over 55% in size
#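 Growth kinetics read by CellTiter-Glo luminescence after ≥48 hr at 37 °C. Cells: DT40 Tdp1-/- stably carrying human TDP1, 400 per well, compound exposure in the absence of CPT (DMSO vehicle).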
# DT40 TDP1 CPT = DT40-hTDP1 cell growth loss with CPT. chicken DT40 Tdp1-/-;hTDP1 cells + 20 nM CPT, ATP luminescence, 48 h. Potency, µM (titrated, usually from 46.2 µM), for the others: at the top dose activity change, negative = growth inhibition, usual class: inhibitors. 420,000 tested, 12% active. AID 686979; further: potency means the concentration at half of the fitted maximal effect; nearly all actives have a fitted effect of over 55% in size
#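 Chicken DT40 Tdp1-/- cells complemented with human TDP1, 400 cells/well, exposed to compounds plus 20 nM camptothecin for at least 48 h at 37 C; viability read as ATP content by CellTiter-Glo luminescence.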
# IL-1B inflam inh = inhibitors of inflammasome signaling (IL-1 beta secretion). THP-1 LPS/ATP IL-1B secretion, AlphaLISA, 16 h; stronger effect = lower value. activity change, % at 57.5 µM. 360,000 tested, 4.7% active. AID 743279; in the data active means activity change below about -50%; inconclusive means mostly about -30% to -49%
#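 THP-1 cells pretreated 1 hr with compounds (up to 57.5 uM final), then stimulated with LPS (250 ng/mL final) plus ATP (1.25 mM final); secreted IL-1B measured by AlphaLISA after 16 hr, decreased signal indicating inhibition.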
# Gal4-VP16 FLuc = counter-screen for ROR gamma inhibitors: Gal4-VP16 reporter; Drosophila S2 Gal4-VP16 UAS-luciferase, luminescence, 20 h; Potency, µM (doses to about 53.6 µM), for the others: at the highest dose activity, negative = inhibition, hits mostly inhibitors; 310,000 tested, 3.5% active; AID 2546;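 further: Gal4-VP16 expression switched on by copper sulfate through the metallothionein promoter; potency means the concentration at half of the fitted maximal effect; nearly all actives have a fitted effect of over 50% in size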
# ELG1 DNA repair = blocks ELG1-dependent DNA repair in HEK293T cells; Potency, µM (doses to about 46.1 µM), without a hit: at the top dose activity change, negative = inhibition, hits mostly inhibitors; HEK293T ELG1-luciferase reporter, luminescence, 16 h; DNA damage induced by 5-fluorouridine; 330,000 tested, 2.3% active; further: potency means the concentration at half of the fitted maximal effect; nearly all actives have a fitted effect of over 55% in size
#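 Cells (2,000 per well) received 5-fluorouridine plus test compound or DMSO and were incubated 16 hr at 37 °C, 5% CO2. Luciferase activity was read by luminescence 30 min after ONE-Glo addition; signal suppression marked inhibition of damage-induced ELG1 function.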
# The depositor's hits bear a star; i = inactive; ? = inconclusive; nt = not tested or not shown; [ ] = dose if it differs, or a comment. An excerpt weighted towards active compounds, which were near 21% of everything screened. Unless noted, the call rests on the fitted dose curve; in most records, active means well fitted curve in the direction sought with a large enough effect; inconclusive means small, poorly fitted or top-dose-only effect, or another doubt; inactive means no such curve, though single readings can be large; an effect the other way counts as inactive or inconclusive. On the % scale 0 is the no-effect control and ±100 the full control effect.
SMILES,RORgamma inh,DT40 TDP1 no CPT,DT40 TDP1 CPT,IL-1B inflam inh,Gal4-VP16 FLuc,ELG1 DNA repair
Cc1onc(-c2ccccc2Cl)c1C(=O)N1CCN(S(=O)(=O)c2ccc(F)c(F)c2)CC1,0%,?,?,12,-18%,1%
CCOC(=O)C1(C)CCCN(C(=O)c2ccc(-c3ccccc3)cc2)C1 (stereo not drawn),nt,16µM*,?,5,nt,nt
CN(C)C/C=C/C(O)(c1ccccc1)c1ccccc1,2%,-1%,16%,-20,-3%,?
O=C(c1ccc(CSc2nc3ccncc3n2Cc2ccccc2)cc1)N1CCCCCC1,nt,16µM*,9.2µM*,nt,nt,nt
COc1ccc(CNc2ncnc3ccc(-c4cccc(NS(C)(=O)=O)c4)cc23)c(OC)c1,?,15µM*,18µM*,nt,13%,nt
COc1ccccc1CNC(=O)CN(C)S(=O)(=O)c1cccc2cccnc12,-34%,-17%,-3%,4,7%,-17%
COc1ccc2c(c1)CCC(=O)[C@H](O)C[C@H](c1ccccc1)OC2=O,nt,?,?,3,nt,nt
CCC(=O)Nc1c(-c2ccc(Cl)cc2)c(=O)c2ccccc2n1C,24%,11%,-2%,-6,5%,10%
COc1cc(OC)cc(C(=O)Nc2ccccc2S(=O)(=O)N2CCCC2OC(C)=O)c1 (stereo not drawn),-4%,?,?,80,-7%,4%
COc1ccc(NC(=S)NCc2cccs2)cc1,4µM*,-2%,-24%,0,?,-9%
COc1ccc(N(CC(=O)NCCc2ccc(OC)c(OC)c2)S(=O)(=O)c2c(C)noc2C)cc1,-2%,0%,3%,93,2%,8%
O=C(Nc1ccc(F)cc1)c1sc2cc(C(F)(F)F)cnc2c1-c1cccs1,1%,18µM*,?,-14,5%,-3%
Brc1ccc(-c2nnc3n2CCCCC3)cc1,0%,-3%,0%,43,7%,-23%
COc1ncc2nc(CCc3ccccc3)c(=O)n(Cc3ccc(F)cc3)c2n1,29%,23µM*,?,nt,-11%,nt
COCCn1c(SCC(=O)NCCCN2CCCC2=O)nc2sc3c(c2c1=O)CCCC3,nt,0%,4%,0,nt,nt
Clc1ccc(CSc2nnc(-c3ccc4c(c3)OCO4)o2)cc1,35%,-8%,-1%,-9,10%,0%
Cc1ccc(CN2CCC(=O)N2)cc1,3%,?,4%,0,12%,-10%
CCOC(=O)c1c(NC(=O)C2CCCCC2)sc2c1CCN(C(C)C)C2,-25%,13µM*,15µM*,-9,-4%,0%
CCOc1ccc(S(=O)(=O)N(CCO)CCO)cc1-c1nc2c(C(C)(C)C)nn(C)c2c(=O)[nH]1,-6%,18µM*,?,?,-8%,?
CC1=NN(C(N)=S)C(=O)C1N=Nc1c(Br)cc(Br)cc1Br (stereo not drawn),1.4µM*,-28%,-28%,8,1.3µM*,3%
Cc1nc(Cl)nc(N(C)c2ccccc2)c1[N+](=O)[O-],-27%,?,?,-82*,-2%,6%
Cc1ccc(OCc2nnc(SCc3ccc(C#N)cc3)n2-c2ccc(C)cc2)cc1,7%,16µM*,?,-19,3%,-11%
Cc1c(CCOC(=O)c2ccccc2)sc[n+]1CC(=O)c1ccc(Br)cc1,-27%,?,?,-65*,-19%,-1%
COc1ccc(NC(=O)CN(C)CC(=O)N2CCCCCC2)cc1,nt,-6%,-1%,10,nt,15%
Cc1ccc(C)c(NC(=S)N/N=C2\CCc3ccccc32)c1,7.1µM*,21µM*,?,78,10µM*,?
SMILES,RORgamma inh,DT40 TDP1 no CPT,DT40 TDP1 CPT,IL-1B inflam inh,Gal4-VP16 FLuc,ELG1 DNA repair
O=C(CCNC(=O)c1ccc(Cl)cc1)NNC(=O)c1ccc(F)cc1,nt,16%,12%,20,nt,15%
CCN(CC)C(=O)Cn1c(=O)n(Cc2ccc(C(=O)NCc3ccccc3Cl)cc2)c(=O)c2ccccc21,nt,-16%,-3%,nt,nt,nt
Cc1ccc(-c2nnc(OCC3CCCO3)c3ccccc23)cc1 (stereo not drawn),25%,18µM*,?,-66*,-2%,3%
CC(C)OCCCn1c(=O)c2ccccc2n2c(CCC(=O)N3CCN(c4ccccn4)CC3)nnc12,15%,?,?,?,3%,?
COc1ccc(CCn2c(-c3ccccc3)nc3c(c(=O)c4ccccc4n3C)c2=O)cc1,-13%,nt,nt,nt,0%,-30%
CN(Cc1ccc(Cl)cc1)C(C(=O)NC1CCCCC1)c1cc2ccccc2o1 (stereo not drawn),nt,?,-107%,-1,nt,nt
O=[N+]([O-])c1ccc(N2CCCCCC2)c(S(=O)(=O)N2CCCCC2)c1,26%,-29%,-18%,0,0%,-1%
COc1ccc(-c2nc3cnc(OCc4ccccc4)nc3n(CCC#N)c2=O)cc1,10%,20%,16%,nt,0%,nt
COc1ccc(-c2[nH]ncc2C(=O)NCc2ccccc2OC)cc1,nt,-23%,-1%,nt,nt,nt
Cc1ccc(S(=O)(=O)c2nc(S(C)(=O)=O)sc2N2CCOCC2)cc1,-19%,10%,-20%,-59*,12%,-18%
Cc1cccc(C(=O)O/N=C(\N)Cc2cccc3ccccc23)c1,?,-2%,-9%,18,11µM*,-7%
CCN(Cc1ccccc1)C(=O)/C=C/c1ccccc1[N+](=O)[O-],37%,?,16µM*,0,-2%,-9%
CCOC(=O)CC(NC(=O)CCc1c(C)nc2c(c(C)nn2-c2ccc(C)c(C)c2)c1C)c1ccc(C)cc1 (stereo not drawn),nt,?,-1%,nt,nt,nt
Cc1cc(N2CCN(c3ccc(F)cc3)CC2)nc2cc(O)ccc12,36%,15µM*,23µM*,23,-1%,-1%
O=C1C=Cc2cccc3ccc(O)c1c23,nt,15µM*,23µM*,?,nt,nt
CN(C)c1ccc(-c2n(C)c3ccccc3[n+]2C)cc1,27%,0.82µM*,1.6µM*,-80*,?,?
C=CCN1C(=O)C(CC(=O)O)S/C1=N/N=C/c1ccc(N(CC)CC)cc1 (stereo not drawn),nt,?,-12%,-5,nt,2%
COc1cccc(CN2CCNC(=O)C2CC(=O)NC2CCCCCCC2)c1 (stereo not drawn),6%,-23%,-22%,8,?,17%
OCc1cn(-c2ccccc2)nc1-c1ccc(Br)cc1,-3%,-1%,-2%,-8,?,?
